Reference: PubChem BioAssay AID1159580 (chemical genetic matrix, 2015)
Values joined by “and” are separate entries in the source; they are usually repeats but may differ in a detail not shown here. Identical values can stand only once. In all, about 5,500 compounds went through this assay and about 2,000 (36%) were called active. Another 18% or so got no clear call; they are omitted. Cut-off read from the data, not from the text of the source: active = normalized growth mostly below about 0.91 (no sharp cut-off); inconclusive = no clear call, values can overlap the other calls; inactive = mostly above about 0.92. The list shows a part of the results.

Assay: chemical genetic growth profiling, strain panel (AID 1159580);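 note: tested at 20 µM; growth read once vehicle control cultures reached saturation at 30 °C; 1 = growth at the plate median or of vehicle wells; lower values mean less growth of the strain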
Conditions: S. cerevisiae deletion strains, growth OD

Measured: normalized growth

CCn1cc(C(=O)O)c(=O)c2cnc(N3CCNCC3)nc21
inactive: locus YAL021C, strain ccr4, hits give low values 1.02 | locus YAL026C, strain drs2, hits give low values 1.03 | locus YAL030W, strain snc1, hits give low values 1.03 | locus YBL061C, strain skt5, hits give low values 1.04 | locus YBR009C, strain hhf1, hits give low values 1.02 | locus YBR021W, strain FUR4, hits give low values 0.997 | locus YBR023C, strain chs3, hits give low values 1.03 | locus YBR171W, strain sec66, hits give low values 1.04 | locus YBR229C, strain ROT2, hits give low values 0.98 | locus YBR231C, strain swc5, hits give low values 0.998 | locus YBR279W, strain paf1, hits give low values 1.01 | locus YCL011C, strain gbp2, hits give low values 1.04 | locus YCL016C, strain dcc1, hits give low values 1.01 | locus YCL029C, strain bik1, hits give low values 0.987 | locus YCL069W, strain vba3, hits give low values 1.02 | locus YCR088W, strain abp1, hits give low values 1.02 | locus YDL005C, strain med2, hits give low values 1 | locus YDL035C, strain GPR1, hits give low values 1.01 | locus YDL040C, strain nat1, hits give low values 1 | locus YDL074C, strain BRE1, hits give low values 1.06 | locus YDL101C, strain DUN1, hits give low values 0.994 | locus YDL134C, strain PPH21, hits give low values 0.986 | locus YDL185W, strain tfp1, hits give low values 0.985 | locus YDL192W, strain arf1, hits give low values 0.985 | locus YDR001C, strain nth1, hits give low values 1.01 | locus YDR069C, strain doa4, hits give low values 1.02 | locus YDR101C, strain arx1, hits give low values 1.01 | locus YDR137W, strain rgp1, hits give low values 1 | locus YDR159W, strain sac3, hits give low values 0.945 | locus YDR162C, strain NBP2, hits give low values 0.992 | locus YDR195W, strain ref2 0.975 | locus YDR297W, strain sur2, hits give low values 1 | locus YDR318W, strain mcm21, hits give low values 1.01 | locus YDR334W, strain swr1, hits give low values 1.02 | locus YDR335W, strain msn5, hits give low values 1.01 | locus YDR388W, hits give low values 0.993 | locus YDR392W, strain spt3, hits give low values 0.959 | locus YDR502C, strain sam2, hits give low values 1 | locus YEL003W, strain gim4, hits give low values 1.02 | locus YEL037C, strain rad23, hits give low values 1.01 | locus YEL061C, strain CIN8 (second series), hits give low values 1 | locus YEL061C, strain CIN8, hits give low values 0.995 | locus YER015W, strain faa2, hits give low values 1.02 | locus YER016W, strain bim1, hits give low values 1.02 | locus YER110C, hits give low values 0.987 | locus YER111C, strain swi4, hits give low values 1.02 | locus YER155C, strain BEM2 (second series), hits give low values 0.981 | locus YER155C, strain BEM2, hits give low values 0.983 | locus YER167W, strain BCK2, hits give low values 0.987 | locus YFR010W, strain ubp6, hits give low values 1 | locus YGL078C, strain dbp3, hits give low values 1 | locus YGL086W, strain mad1, hits give low values 1.01 | locus YGL167C, strain pmr1, hits give low values 1.01 | locus YGL173C, strain kem1, hits give low values 1 | locus YGL227W, strain vid30, hits give low values 1.01 | locus YGL240W, strain doc1, hits give low values 0.988 | locus YGL248W, strain PDE1, hits give low values 1 | locus YGL253W, strain hxk2, hits give low values 1.04 | locus YGR078C, strain PAC10, hits give low values 1.05 | locus YGR135W, strain pre9, hits give low values 0.963 | locus YGR252W, strain gcn5, hits give low values 1 | locus YHR013C, strain ard1, hits give low values 1.04 | locus YHR027C, strain rpn1, hits give low values 1.01 | locus YHR030C, strain SLT2, hits give low values 0.983 and 1.06 | locus YHR079C, strain IRE1 (second series), hits give low values 0.992 | locus YHR079C, strain IRE1, hits give low values 1.03 | locus YHR094C, strain hxt1, hits give low values 0.984 | locus YHR129C, strain ARP1, hits give low values 0.986 | locus YHR142W, strain chs7, hits give low values 1.04 | locus YHR200W, strain rpn10, hits give low values 0.988 | locus YIL066C, strain RNR3, hits give low values 1.01 | locus YIL073C, strain SPO22, hits give low values 0.961 | locus YIL125W, strain kgd1, hits give low values 0.993 | locus YIR030C, strain dcg1, hits give low values 0.986 | locus YJL092W, strain hpr5, hits give low values 1.02 | locus YJL095W, strain BCK1 (second series), hits give low values 1 | locus YJL095W, strain BCK1, hits give low values 1.03 and 1.04 | locus YJL115W, strain asf1, hits give low values 1 | locus YJL129C, strain trk1, hits give low values 1.04 | locus YJL134W, strain LCB3, hits give low values 0.983 | locus YJL154C, strain vps35, hits give low values 1.03 | locus YJL164C, strain tpk1, hits give low values 1.05 | locus YJL166W, strain qcr8, hits give low values 1.02 | locus YJL168C, strain set2, hits give low values 0.99 | locus YJL187C, strain SWE1 (second series), hits give low values 1.02 | locus YJL187C, strain SWE1, hits give low values 1.02 | locus YJR043C, strain POL32, hits give low values 1 | locus YJR066W, strain TOR1, hits give low values 1
